Many of the other results were omitted from the sample, so hits are more common in it than they were.
D1 mod = allosteric modulators of human D1 dopamine receptor; hit rate 5.9% among 58,000; HEK293 D1, CRE-luciferase, dopamine EC30 potentiation; actives deviate in either direction; B-score at 10 µM; P21728;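 active = luminescence count or its row- and column-corrected plate score outside the 99.7% band of the plate's sample wells, on either side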
Target sequence (P21728 whole entry, looked up): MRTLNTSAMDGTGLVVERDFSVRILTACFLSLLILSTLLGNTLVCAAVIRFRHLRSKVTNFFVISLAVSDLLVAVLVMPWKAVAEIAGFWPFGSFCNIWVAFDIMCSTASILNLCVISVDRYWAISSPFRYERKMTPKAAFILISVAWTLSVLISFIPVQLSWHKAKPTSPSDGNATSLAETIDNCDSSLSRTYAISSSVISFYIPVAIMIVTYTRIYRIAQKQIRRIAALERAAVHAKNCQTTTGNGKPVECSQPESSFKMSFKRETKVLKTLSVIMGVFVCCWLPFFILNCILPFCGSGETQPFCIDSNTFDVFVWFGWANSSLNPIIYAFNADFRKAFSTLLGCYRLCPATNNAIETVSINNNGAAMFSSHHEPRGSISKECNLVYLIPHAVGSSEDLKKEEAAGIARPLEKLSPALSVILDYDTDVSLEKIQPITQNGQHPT
BAP1 inh = blocks human BAP1 ubiquitin-AMC hydrolysis; recombinant BAP1, Ub-AMC hydrolysis fluorescence kinetic; stronger effect = lower value; AID 436; hit rate 0.48% among 72,000; calls only at 20 µM;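 active = activity remaining at or below 50% of control, provided the compound also passes the data quality filters; inactive = the rest, including low values that fail the filters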;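 note: 100% = DMSO wells rate and 0% = substrate alone blank rate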
hDAT+cocaine = changed human dopamine transporter uptake under cocaine IC80. Q01959. LLC-PK1 hDAT cells, [14C]-dopamine uptake with cocaine IC80; actives deviate in either direction. B-score at 10 µM. hit rate 1.3% among 110,000;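 active = Z score or B-score, a plate-position-corrected score, falls beyond the plate's 99.7% confidence bounds, in either direction; inactive = both scores lie inside the 99.7% bounds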;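 note: scored against the spread of the other compound wells on the same plate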
An asterisk follows results filed as active; i = inactive; . = no result given; ! = a repeat was not active.

SMILES	D1 mod	BAP1 inh	hDAT+cocaine
Clc1cccc2sc(N3CCCC3)nc12	-6.55*	i	-0.327
Cc1ccc(OCc2nnc(NC(=O)C(c3ccccc3)c3ccccc3)s2)cc1	.	i	.
CC(=Nc1ccccc1)C1=C(O)COC1=O	.	.	-0.326
CCOC(=O)c1c(C)oc2cc(Br)c(OCc3ccccc3Cl)cc12	.	i	.
O=C(Nc1ccc(-c2nc3ccccc3[nH]2)cc1)c1cccc(C(F)(F)F)c1	.	i	.
COc1cc([N+](=O)[O-])ccc1NC(=O)c1ccc(S(=O)(=O)N2CCCC2)cc1	.	i	.
O=C1c2ccc(Oc3cccc([N+](=O)[O-])c3)cc2C(=O)N1c1ccc(O)cc1	.	i	.
CCC(=O)c1cc(-c2nc3ccccc3n2C)n(C)c1	0.271	i	1.22
CCC(C)C(=O)N1c2ccccc2C(N(C(=O)COc2ccccc2)c2ccccc2)CC1C (stereo not drawn)	.	i	.
CCC(=O)Nc1ccc([N+](=O)[O-])cc1C	.	i	.
Cc1ccc(C2=NN(C(=O)CCC(=O)O)C(c3ccc(Br)cc3)C2)cc1 (stereo not drawn)	.	i	.
CCOc1ccc(N2C(=O)CC(N3CCN(C(=O)CN4CCCC4)CC3)C2=O)cc1 (stereo not drawn)	.	i	-0.0777
COc1ccc(NC(=O)Nc2nonc2C)cc1	.	i	.
O=C(c1ccc2nc(NC(=O)C34CC5CC(CC(C5)C3)C4)sc2c1)N1CCCCC1	.	i	.
Cc1cc(=O)[nH]c2ccccc12	-0.0337	i	0.129
CSc1nc(N)nc(SCCS(=O)(=O)c2ccc(Cl)cc2)c1C#N	-0.491	i	6.07*
COc1ccc(C(=O)c2ccc(OCC(C)C)cc2)cc1	.	i	.
COc1ccc(S(=O)(=O)NC(C)C(=O)Nc2ccccc2C(F)(F)F)cc1 (stereo not drawn)	.	.	-1.69*
COc1ccc(N2CCN(c3nc4c(c(=O)[nH]c(=O)n4C)n3Cc3ccccc3Cl)CC2)cc1	1.12	i	.
CC(C)N(CCC#N)S(=O)(=O)c1ccc([N+](=O)[O-])cc1	.	i	.
Cc1ccc(S(=O)(=O)NCCN(CCNS(=O)(=O)c2ccc(C)cc2)S(C)(=O)=O)cc1	-5.28*	i	0.532
O=C(Nc1ccc(Cl)cc1)NC1CCCC1Cc1ccco1 (stereo not drawn)	-1.62	i	-5.66*
O=C(Nc1ccc(N2CCOCC2)cc1)c1ccncc1	.	.	-0.225
Cc1cccc(C(=O)Nc2oc(-c3ccccc3)cc2C#N)c1	.	.	0.283
O=C(O)CC1OC(=O)c2cc3c(cc21)C(=O)OC3CC(=O)O (stereo not drawn)	.	i	.
SMILES	D1 mod	BAP1 inh	hDAT+cocaine
O=C(Nc1ccc2nc(SCc3ccc(Cl)cc3)sc2c1)c1ccccc1C(=O)N1CCOCC1	.	.	-7.05*
O=C(Nc1ccc(Cl)cc1)NC1CCCCC1Cc1ccco1 (stereo not drawn)	.	.	-1.59
CCCOC(=O)c1ccc(-c2n[nH]c(=O)c3ccccc23)cc1	.	i	.
CCCC(C)n1[nH]c(=O)cc1N (stereo not drawn)	.	i	-2.79*
NC1=NC[C@H](Cc2ccccc2)N1CCCCC1CCCCC1	.	.	-2.96*
CC(=O)Nc1ccc(N2C(=O)C3C4c5ccccc5C(c5ccccc54)C3(C)C2=O)cc1 (stereo not drawn)	.	i	.
CCOC(=O)c1c(NC(=O)c2ccc(S(=O)(=O)N3CC(C)OC(C)C3)cc2)sc(C)c1C (stereo not drawn)	.	i	.
COc1ccc(-c2cnn(C3CCS(=O)(=O)C3)c2N)cc1 (stereo not drawn)	.	.	-0.0209
COc1ccc2oc(=O)c(C(=O)N3CCN(c4ccccc4C)CC3)cc2c1	-0.482	i	1.64
CCN(CC(=O)NCc1cccs1)S(=O)(=O)c1cccc(C(C)=O)c1	0.0142	i	-7.46*
C[C@]12C=CC(=O)C=C1CC[C@H]1[C@@H]3C[C@@H](O)[C@](O)(C(=O)CO)[C@@]3(C)C[C@H](O)[C@@]12F	-6.43*	i	1.21
COc1cccc(C(=O)OCn2nnc3ccccc3c2=O)c1OC	5.16*	i	-0.838
Cc1ccc2c(c1)[nH]c1c(N3CCN(Cc4ccccc4)CC3)ncnc12	-3.89	.	1.11
CCC(C(=O)NC1CCCC1)N(C(=O)Cn1nnc(-c2ccc(C)cc2)n1)C1CCCC1 (stereo not drawn)	.	.	3.71*
Sc1oc(-c2ccccc2)cc1C=Nc1ccc(Cl)cc1	.	i	.
Cc1ccccc1Cn1ccc(NC(=O)c2cnn3c(C(F)(F)F)cc(-c4ccco4)nc23)n1	-4.44*	.	1.4
CCN1CCN(c2nc3c(c(=O)[nH]c(=O)n3C)n2CCSc2nc3ccccc3s2)CC1	0.967	i	0.139
COCCNC(=O)Cn1c(=O)n(CCC(=O)NCCc2ccccc2)c(=O)c2ccccc21	0.345	i	.
Cc1ccccc1Cn1ccc(NC(=O)CCSc2nc(-c3ccco3)cc(C(F)(F)F)n2)n1	-0.28	.	0.141
CCOC(=O)N1CCN(C(=O)c2oc3ccc(S(=O)(=O)N4CCCCCC4)cc3c2C)CC1	-0.741	.	-8.1*
c1ccc(-c2nc(-n3ccnc3)nc(-n3ccnc3)n2)cc1	2.81	i	1.81
CCOc1cc(-c2nc3ccccn3c2N=Cc2cc([N+](=O)[O-])ccc2Cl)ccc1O	.	i	.
C=CCC(NCc1ccco1)c1ccc(OC)c(OC)c1 (stereo not drawn)	.	.	-7.49*
COc1ccc(OCC(=O)NC2CCCCCCCCCCC2)cc1	.	i	.
Cc1cccc(N(CC(=O)NC2CCCC2)C(=O)CS(=O)CC(=O)Nc2ccc3c(c2)OCO3)c1C (stereo not drawn)	.	.	-0.0736
SMILES	D1 mod	BAP1 inh	hDAT+cocaine
O=C(Nc1ccc(Br)cc1)c1nc[nH]c1C(=O)O	.	i	.
CCC(C)NC(=O)N[C@@H](CCSC)C(=O)OC (stereo partly drawn)	.	.	-1.84
Oc1cccc(Oc2ccccc2)c1	.	i	.
Clc1ccccc1N=c1oc2ccccc2cc1-c1nc2ccccc2[nH]1	.	i	.
Cc1ccc(S(=O)(=O)NCCCCCC(=O)N(C)C)cc1	-4.28*	i	-0.0146
O=C(Nc1nc2c(s1)COc1ccccc1-2)c1cccs1	0.89	i	0.794
N#Cc1c(NC(=O)Cn2cnc3ccccc3c2=O)oc(-c2ccccc2)c1-c1ccccc1	-4.71*	.	-0.473
O=C(c1ccccc1)N1CCC(c2nc3c(nnn3Cc3ccco3)c(=O)[nH]2)CC1	.	.	0.813
O=C(Nc1ccc2nc(-c3ccco3)[nH]c2c1)c1ccco1	0.698	i	3.02*
CCOc1ccc(C2CC(c3cccc(OC)c3OC)n3nnnc3N2)cc1Cl (stereo not drawn)	.	i	-4.25*
COc1ccc(-c2nc(N)ncc2Oc2ccccc2Br)c(O)c1	14.3*	i	-0.291
Cn1c(C(=O)NCCN2CCN(c3ccccc3F)CC2)cc2c(=O)n(C)c3ccccc3c21	-3.72*	i	.
CCCCNC(=O)C1CCCN1C(=O)NC1CCCCC1 (stereo not drawn)	.	.	-7.87*
CC(=O)Nc1cc(C(=O)N2CCCC2)ccc1S(=O)(=O)c1ccc(Cl)cc1	.	.	-1.04
CCOC(=O)c1c(N)sc(C(=O)Nc2cc(C)ccc2C)c1C	.	i	.
COc1ccc(C2CC(c3ccccc3)n3nnnc3N2)cc1 (stereo not drawn)	.	.	-0.5
COc1ccc(C2C(C(=O)N3CCCC3)CC(=O)N2c2ccc(OC)cc2)cc1 (stereo not drawn)	0.175	.	0.855
COc1ccc(CCNC(=O)C(C(C)C)N2C(=O)c3ccccc3C2=O)cc1OC (stereo not drawn)	.	i	.
CCn1c(CNC(=O)COc2ccc(C(C)C)cc2)nnc1SCC(=O)Nc1ccccc1C(C)C	.	.	2.44*
CSCCC(NS(=O)(=O)c1ccc(Cl)cc1)C(=O)OCC(=O)NC1CC1 (stereo not drawn)	.	.	-1.31
Cc1ccc(N(CC2=NCCN2)c2cccc(O)c2)cc1	-2.29*!	i	-0.198

High-throughput results deposited in PubChem BioAssay by several laboratories.
